# In ChEMBL document CHEMBL3988442, “University of Dundee, Small-Polar-MMV Screening Library” (2021):
# The whole screen tested about 38,000 compounds, of which about 1,200 (3.2%) showed an effect of 50% or more. The median lay at about -58%. The entries come from a sample that favours strong results as a whole.
# Test system: Plasmodium falciparum
# Experiment: Calibr Malaria Delayed Death Assay SOP
# Assay type: functional, organism-based
# Parameters: scale not given: in the data most compounds retested in dose-response had high values
# Settings: concentration 4.99e-06 (unit not given; other assays of the set use mol/L)
row,Structure (SMILES),Percent Effect
1,CN(Cc1ccccc1C(F)(F)F)C(C(N)=O)c1ccccc1 (centres undefined),-32.88%
2,CC(=O)Nc1c(C)noc1/C=C\c1ccc(S(=O)(=O)N2CCCC2)cc1,10.91%
3,Cc1ncc(CNCCO)c2cc(C(=O)c3ccc(Br)cc3)oc12.Cl,88.87%
4,CC(C)C(=O)NC1CCN(c2cccc(OC(F)(F)F)c2)C1=O (centres undefined),-46.04%
5,CSC(C)(C)CNC(=O)NC1CCN(CC2CC2)C1 (centres undefined),-39.54%
6,COc1ccccc1-c1ncc(CN2CCCC(CCC(N)=O)C2)s1 (centres undefined),-45.2%
7,Cc1ccc(-c2ccc(=O)n(CC(=O)Nc3nccs3)n2)cc1,-17.67%
8,CN(C)C1(CNC(=O)c2c(O)cc(Cl)cc2Cl)CCOCC1,-157.7%
9,COc1nn(C)c2c1CCCN(C(=O)c1ccc3ccccc3n1)C2.O=C(O)C(F)(F)F,-93.98%
10,COc1cc(N2CC[C@H](O)[C@@H]2Cc2ccccc2)ncn1,-143.1%
11,FC1(F)CCN(Cc2ccccn2)CC12CCN(c1cnccn1)C2.O=C(O)C(F)(F)F.O=C(O)C(F)(F)F.O=C(O)C(F)(F)F (centres undefined),16.91%
12,CN(Cc1cccc(C#N)c1)Cn1nc(C(C)(C)C)ccc1=O,-75.82%
13,CC(C)n1ccnc1CN1CCOC(CCc2ccccc2)C1 (centres undefined),7.997%
14,CN1CC[C@H](N(Cc2ccccc2)CC2CC2)C[C@H](O)C1,80.63%
15,CCOC(C)C(=O)Nc1ccnn1-c1ccccc1C (centres undefined),-113.5%
16,O=C(Nc1cccnc1)NC1CCN(c2ccccc2OC(F)F)C1 (centres undefined),16.84%
17,Fc1ccc(C2(CNCCc3cccs3)CCOC2)cc1 (centres undefined),43.71%
18,CCOCc1nc2c(c(N(C)Cc3snnc3C)n1)CCNCC2,-53.15%
19,CN(CCCc1ccccc1)C(=O)c1ccccc1NCC(=O)O,-16.6%
20,Cc1cc(-c2cccc3c2CCNC3)cnc1-n1cnnc1,-23.79%
21,CCN(CC)C(=O)c1nnsc1-c1ccc(C)cc1,-12.06%
22,CCCn1ccnc1CN1CCC(O)(CN2CCCCC2)C1 (centres undefined),17.5%
23,Cc1[nH]c(=O)[nH]c(=O)c1CN1CCCC(CCc2ccc(F)cc2F)C1 (centres undefined),49.97%

row,Structure (SMILES),Percent Effect
1,CCOc1ccc2nc(CN3CCC(CN)C3)ccc2c1 (centres undefined),85.08%
2,O=C(Nc1ccncc1)NC1CCN(c2ccccc2OC(F)F)C1 (centres undefined),64.77%
3,Cc1cnn(CCNCC(O)c2ccc(F)c(F)c2)c1 (centres undefined),43.94%
4,Cc1ccc(C)c(CSc2nnc([C@@H](N)C(C)C)o2)c1.Cl,-98.07%
5,Fc1cc(Cl)cnc1N1CCCC(c2nccn2CC2CC2)C1 (centres undefined),3.7%
6,COc1ccc(CCN2CCCC(CN(C)Cc3ccc(C)o3)C2)cc1 (centres undefined),-48.89%
7,OC(CNC1CCOCC1)c1cccc(OCc2ccccc2)c1 (centres undefined),51.28%
8,CC(C)n1c2ccccc2c2c1cc(C(=O)NC1CC1)n2C(=O)N(C)C,-14.52%
9,O=C(c1cc(C2CC2)[nH]n1)N1CCN(Cc2ccccc2)CC1,-79.8%
10,O=C(O)C(F)(F)F.O=C(O)C(F)(F)F.c1csc(CN2CCCC3(COCCN(c4cnccn4)C3)C2)c1 (centres undefined),45.61%
11,Cc1[nH]c2ccc(CNC3CCN(Cc4ccccn4)CC3)cc2c1C,93.27%
12,N#Cc1cccc(CN2CC[C@@H]3CN(c4ncccn4)CCO[C@@H]3C2)c1.O=C(O)C(F)(F)F,-75.88%
13,CNC(=O)CN(C(=O)c1ccc(SC)o1)c1cccc(F)c1,-133.7%
14,CCc1ccc(C2c3nc[nH]c3CCN2Cc2nccn2CC)nc1 (centres undefined),89.79%
15,COc1cccc(CNc2cc(C)nc(-c3ccncc3)n2)c1OC,88.78%
16,COc1cc(CNCC(O)c2ccc(C)cc2)cc2c1OCCO2.Cl (centres undefined),46.91%
17,CN1CCC2(C=C(C(=O)N(C)C)c3ccccc32)CC1,59.58%
18,CC(=O)N1CCCN(Cc2ccon2)c2ccccc21,-25.97%
19,CN(Cc1cc2cc(F)ccc2[nH]1)C(=O)C1CC(=O)N(C2CCCC2)C1 (centres undefined),12.79%
20,Cc1cccc(CN(C(=O)CCn2cncn2)C(C)C)c1,-52.83%
21,CCN1C[C@H]2C[C@H](C(=O)Nc3ccccc3)[C@@H](C1)O2.O=C(O)C(F)(F)F,-59.56%
22,CC(C)c1nc(C2CCCN(C(=O)CCn3ccccc3=O)C2)no1 (centres undefined),-110.1%
23,O=C(c1ccc2c(c1)COC2)N1CCCN(Cc2cscn2)CC1,-90.53%

row,Structure (SMILES),Percent Effect
1,Cn1cc(CNCCC(=O)NCc2ccccc2)c(-c2cccnc2)n1,-26.7%
2,O=C1NCC2(CCCN(C(=O)c3c[nH]nc3C3CCCCC3)C2)O1 (centres undefined),-117.3%
3,COc1ccc(Cl)cc1CN(C)C(=O)CN1C(=O)OC[C@@H]1C(C)C,-43.68%
4,O=C(O)C(F)(F)F.O=C(O)C(F)(F)F.O=C(O)C(F)(F)F.O=C(O)C(F)(F)F.c1cc(CN2C[C@@H]3OCCN(CCN4CCCC4)[C@@H]3C2)ccn1,-114.9%
5,COc1ncccc1C(Cc1ccsc1)NC(=O)Cn1cccnc1=O (centres undefined),-43.2%
6,CC(C)N(C)[C@@H]1CCN(S(C)(=O)=O)[C@H]1Cc1ccccc1,53.16%
7,Cc1[nH]c(=O)[nH]c(=O)c1CN1CCCC(CCc2ccccc2)C1 (centres undefined),-20.63%
8,COc1ccc(CN2C[C@H]3CCC[C@@H](CN(C)C4CC4)[C@H]3C2)cn1.O=C(O)C(F)(F)F.O=C(O)C(F)(F)F,77%
9,O=C(Cc1cccc2ccccc12)N1CCC(Nc2cccnn2)CC1,-77.23%
10,CCn1ccc(-c2cc(C(=O)O)n3nc(C)c(Cl)c3n2)n1,-42.05%
11,Cc1ncc(CN(C)CCO)c2cc(C(=O)c3ccc(Br)cc3)oc12.Cl,47.82%
12,CCc1n[nH]c(C2CN(C(=O)COCC(F)(F)F)CCO2)n1 (centres undefined),-109.1%
13,NC(=O)N1C[C@H](NC(=O)c2cscn2)[C@@H]2OCCC[C@@H]21,-29.66%
14,CCn1cc(CN2CCCN(C(=O)CCN3CCCC3=O)CC2)cn1,-110.7%
15,COc1cccc(CN2CCCCCC2c2sccc2C)c1O (centres undefined),-12.07%
16,Cn1cc(C(=O)N2CCCC(CN3CCCC3=O)C2)cn1 (centres undefined),-14.99%
17,O=C(c1ccc(-n2cccc2)c(F)c1)N1CCCN2CCCC2C1 (centres undefined),6.651%
18,CC(C)NC(=O)c1nnn(-c2ccccc2)c1C1CC1,-103.7%
19,COc1ccc(CN2C[C@@H](CN(C)CCO)[C@@H](CO)C2)cc1Cl,-13.19%
20,COc1ccc(F)c(CN2CCCC(O)(CNCc3ncc[nH]3)C2=O)c1 (centres undefined),-101.4%
21,O=C(O)C(F)(F)F.O=C(O)C(F)(F)F.OCCN1CC2(CCN(c3ccccc3)C2)C1,61.64%
22,Cn1ncc2c(=O)[nH]c(CN3CCCC3c3cccs3)nc21 (centres undefined),-14.29%
23,Cc1ccc(NC(=O)CN2CCC(OCC3CCCO3)CC2)c(C)c1 (centres undefined),-25%
